Measurements from PubChem BioAssay (NCI).
About 79,000 compounds went through this panel and 15% of them were active in at least one assay; those are over-represented in the sample as a whole. Activity calls are given as the source filed them. Cut-off read from the data, not from the text of the source: active = growth inhibition above about 70%; inactive = the rest.

What was measured:
[1] = NCI Yeast Anticancer Drug Screen. Data for the rad50 strain (AID 155);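 note: 0% = growth of vehicle-only cultures of the same strain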; details: S. cerevisiae rad50 strain growth inhibition; at 50.0 µM; active compounds read high
Procedure, shortened: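 Inhibition values express reduced yeast growth in compound-treated cultures relative to vehicle-treated controls.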

[2] = NCI Yeast Anticancer Drug Screen. Data for the mec2-1 strain (AID 157); details: S. cerevisiae mec2-1 strain, at 50.0 µM, active compounds read high
Procedure, shortened: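 Yeast mec2-1 mutant treated with compound. Readout: growth inhibition vs vehicle controls.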

[3] = NCI Yeast Anticancer Drug Screen. Data for the sgs1 mgt1 strain (AID 161);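 note: 0% = growth of cultures given vehicle only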; details: S. cerevisiae sgs1 mgt1 strain, at 50.0 µM, active compounds read high
Procedure, shortened: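 Inhibition of yeast growth, normalised to vehicle-treated controls, is reported for a strain bearing genetic alterations in DNA damage repair.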

[4] = NCI Yeast Anticancer Drug Screen. Data for the cln2 rad14 strain (AID 165);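 note: 0% = growth equal to vehicle treated cultures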; details: S. cerevisiae cln2 rad14 strain, at 50.0 µM, active compounds read high
Procedure, shortened: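 cln2 rad14 yeast strain; compound exposure; growth inhibition read vs vehicle controls.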

[5] = NCI Yeast Anticancer Drug Screen. Data for the bub3 strain (AID 167); details: S. cerevisiae bub3 mutant strain, at 50.0 µM, active compounds read high
Procedure, shortened: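 Steps: expose the mutant yeast strain to compound; grow alongside vehicle-treated cultures; measure growth; express inhibition against the vehicle cultures.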

[6] = NCI Yeast Anticancer Drug Screen. Data for the mlh1 rad18 strain (AID 175); details: S. cerevisiae mlh1 rad18 strain growth inhibition; at 50.0 µM; active compounds read high
Procedure, shortened: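 Yeast w/ defined DNA-repair lesions; compound exposure; growth vs vehicle controls → % inhibition.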

Measured: growth inhibition

O=C(Nc1cc(C(F)(F)F)ccc1Cl)c1ccccc1F
inactive: [1] 17.1% | [2] 29.1% | [3] -6.95% | [4] -9.15% | [5] 34.9% | [6] 18.6%

O=C(Nc1c(Cl)cccc1Cl)Oc1cccnc1
inactive: [1] 0% | [2] -19.8% | [3] -9.1% | [4] 2.55% | [5] -23.1% | [6] -1.05%

Clc1nnc(Cl)c2ncccc12
inactive: [1] 3.6% | [2] 8.3% | [3] -3.6% | [4] -2.95% | [5] -3% | [6] -1.75%

CCNS(=O)(=O)c1cc(C(=O)O)cc(C(=O)O)c1
inactive: [1] 6.9% | [2] -7.6% | [3] -4.95% | [4] -28.9% | [5] -5.55% | [6] 0.15%

Cn1c(=O)c2c(nc(C(c3ccccc3)c3ccccc3)n2C)n(C)c1=O
inactive: [1] -11.3% | [2] -25.5% | [3] -3.55% | [4] -33.5% | [5] 6.25% | [6] -18.6%

O=C(CCCC(=O)Nc1ccccc1)Nc1ccccc1
inactive: [1] -9.35% | [2] -6.9% | [3] -1.55% | [4] -35.2% | [5] -14.1% | [6] -15.7%

COc1cccc2cc[nH]c12
inactive: [1] 0.2% | [2] 11.2% | [3] -9.2% | [4] 10.8% | [5] 7.7% | [6] 8.6%

COC(=O)NCP(=O)(CNC(=O)OC)CNC(=O)OC
inactive: [1] 13.8% | [2] 1.4% | [3] -1.35% | [4] 8.65% | [5] -4% | [6] 10.7%

CCCCc1c(O)c(N=NC(=O)C[N+](C)(C)C)c2ccccc2c1O
inactive: [1] 31.5% | [2] 40.2% | [3] 22.8% | [4] 11.6% | [5] 0.85% | [6] 36.9%

CCC(C(=O)O)c1ccc(-c2ccccc2)cc1 (stereo not given)
inactive: [1] 24.6% | [2] 24.1% | [3] 19.1% | [4] 23.1% | [5] 24.4% | [6] 9.5%

CC(C)=CCOc1ccc(-c2coc3cc4c(c(O)c3c2=O)C=CC(C)(C)O4)cc1
inactive: [1] 15.7% | [2] 3.1% | [3] 15.9% | [4] 13.3% | [5] 24% | [6] 26.8%

FC(F)(F)c1cccc(C=NC23CC4CC(CC(C4)C2)C3)c1
inactive: [1] -16.4% | [2] -14.6% | [3] -2.05% | [4] 10.4% | [5] -30% | [6] 8.75%

COC1(OC)N=C(N)C2(C#N)/C(=N/N(C)C)CC(C)C12C#N (stereo not given)
inactive: [1] 11.9% | [2] 4.35% | [3] -18.4% | [4] -16.1% | [5] -22.8% | [6] -40.7%

CCOC(=O)C(CCCOC1CCCCO1)(C(=O)CC)c1ccccc1 (stereo not given) (tested in a mixture with another compound)
inactive: [1] 25.4% | [2] -7.05% | [3] -6.25% | [4] 2.3% | [5] 1.9% | [6] -3.05%

COc1cc(C2c3cc4c(cc3[C@@H](OC3OC5CO[C@@H](C)OC5C(O)C3O)[C@H]3COC(=O)C23)OCO4)cc(OC)c1OC (stereo not given in full)
inactive: [1] 2.4% | [2] -36.1% | [3] -21.9% | [4] 12.4% | [5] -16.7% | [6] -83.5%

O=c1c2c(oc3c(Cl)cc(Cl)cc13)CCCC2
inactive: [1] 13.3% | [2] -19.6% | [3] -1.8% | [4] 7.6% | [5] 5.8% | [6] 4.05%

CSc1ccc2c(=O)c(C(=O)O)c[nH]c2c1
inactive: [1] -0.05% | [2] 15.7% | [3] 5.25% | [4] 1.75% | [5] 10.3% | [6] 5.85%

Cc1ccc(/C=C2\CCCC(C(NO)c3ccc(C)cc3)C2=NO)cc1 (stereo not given)
inactive: [1] -10.9% | [2] -20.2% | [3] 3.1% | [4] 1.2% | [5] -6.6% | [6] -9.25%

O=C(N/N=C\c1ccc([N+](=O)[O-])cc1)Nc1cccc2ccccc12
inactive: [1] -49% | [2] 13.3% | [3] -42.4% | [4] -14.4% | [5] -1% | [6] -41.8%

C[C@@H](CC(=O)O)OC1OC(COC(=O)C(C)(C)C)C(OC(=O)C(C)(C)C)C(OC(=O)C(C)(C)C)C1OC(=O)C(C)(C)C (stereo not given in full)
active: [6] 85.8%
inactive: [1] 4.25% | [2] -45.1% | [3] -17.7% | [4] 7% | [5] -15.5%

NC1CSc2ccccc2NC1=O (stereo not given)
inactive: [1] 20.5% | [2] 31.9% | [3] 7.8% | [4] 9.8% | [5] 22.8% | [6] 33%

O=[N+]([O-])c1cccc(C2OCC3(CO2)COC(c2cccc([N+](=O)[O-])c2)OC3)c1 (stereo not given)
inactive: [1] 2.95% | [2] -21.8% | [3] 6.5% | [4] 10.2% | [5] -3.1% | [6] 10.8%

O=C(C(=O)c1cccc(C(=O)C(=O)c2ccccc2)c1)c1ccccc1
inactive: [1] 5.45% | [2] -10.6% | [3] -15.2% | [4] 17.3% | [5] -29% | [6] 9.5%

Nc1nc(=S)c2ncn(C3OC(COC(=O)c4ccc([N+](=O)[O-])cc4)C(OC(=O)c4ccc([N+](=O)[O-])cc4)C3OC(=O)c3ccc([N+](=O)[O-])cc3)c2[nH]1 (stereo not given)
inactive: [1] 3.35% | [2] 3.35% | [3] -2.65% | [4] -1.7% | [5] -5.65% | [6] 14.3%

C=C1C(=O)OC2/C=C(\C)C(=O)CC3OC(C)(C)OC3(C)CC(OC(=O)/C(C)=C/C)C12 (stereo not given)
inactive: [1] 15.4% | [2] -14% | [3] 16.6% | [4] 9.6% | [5] -16.2% | [6] -30.6%

N#Cc1nc(CC(=O)c2ccccc2Cl)c(CC(=O)c2ccccc2Cl)nc1C#N
inactive: [1] 22.4% | [2] 20.1% | [3] 5.6% | [4] 25.4% | [5] 13.4% | [6] 19.4%

CCCSc1nnc(SCCC)c2[nH]cnc12
inactive: [1] 0.85% | [2] -5.45% | [3] 0.95% | [4] -22.3% | [5] 2.4% | [6] -8.7%

CCCCn1c(=O)cc(C(=O)O)c2ccccc21
inactive: [1] 1.7% | [2] -12.7% | [3] -0.5% | [4] -9.25% | [5] -7.9% | [6] 0.05%

CC(=O)c1sc(Nc2ccc(S(=O)(=O)Nc3nc(C)cc(C)n3)cc2)nc1C
inactive: [1] 15.6% | [2] -0.75% | [3] 8.9% | [4] 31.3% | [5] -11.7% | [6] -10.1%

COc1cc(C=Nc2cc(Cl)c(N=O)c(Cl)c2)ccc1N(CCCCl)CCCCl
inactive: [1] 33.4% | [2] -13% | [3] 40.8% | [4] -15.8% | [5] 2.2% | [6] 12.3%

N#CSCc1c(Cl)c(Cl)c(CSC#N)c(Cl)c1Cl
inactive: [1] -13.8% | [2] -7.15% | [3] 2.15% | [4] -18.9% | [5] 5.85% | [6] -12.4%

OCCN(c1ccccc1)c1nc(N(CCO)c2ccccc2)nc(N(CCO)c2ccccc2)n1
inactive: [1] 2.7% | [2] 8.8% | [3] 32.5% | [4] 7.75% | [5] 29.9% | [6] 1.7%

NCCCCC(N)C(=O)NC1C(CO)OC(n2cnc3c(N)ncnc32)C1O (stereo not given)
inactive: [1] 31.9% | [2] 13.2% | [3] 7.55% | [4] 14.3% | [5] 5.75% | [6] 30.1%

Cc1ccc(-n2cc(-c3ccc(Cl)cc3)c3c2N=CN2NC(c4ccco4)=NC32)cc1 (stereo not given)
inactive: [1] 5.1% | [2] 14.8% | [3] -13.6% | [4] -12.4% | [5] 11% | [6] -15.3%

O=[N+]([O-])c1ccc(/C=C/c2ccc([N+](=O)[O-])cc2S(=O)(=O)O)c(S(=O)(=O)O)c1
inactive: [1] 25.8% | [2] -9.6% | [3] 30.8% | [4] 5.45% | [5] 32.9% | [6] 32%

CC(=O)Nc1ccc(S(=O)(=O)Oc2noc3ccc(Br)cc23)cc1
inactive: [1] -8.35% | [2] -8.05% | [3] -23% | [4] -4.5% | [5] -3.95% | [6] 2.4%

N#CCCN1C(=O)C2(CCC#N)CCCCC2(O)N=C1c1ccccc1 (stereo not given)
inactive: [1] -7.35% | [2] 6.15% | [3] 16.5% | [4] -0.5% | [5] 15.2% | [6] 7.7%

c1ccc(CN2CCCCC2)nc1
inactive: [1] -12.9% | [2] -20.7% | [3] -11.1% | [4] 10.6% | [5] -10.2% | [6] -10.2%

CC(=O)C1=C(O)C(CSCc2ccccc2)NC1=O (stereo not given)
inactive: [1] 10.8% | [2] 0.65% | [3] 5.95% | [4] -2.9% | [5] 15.1% | [6] 15.2%

O=C(O)C1C(Br)C(Br)C1C(=O)O (stereo not given) (tested in a mixture with another compound)
inactive: [1] 0.25% | [2] -16.6% | [3] -12.2% | [4] -22.2% | [5] -15.3% | [6] -19.3%
